# Reference: PMC6919601, “Identification of Plasmodium dipeptidyl aminopeptidase allosteric inhibitors by high throughput screening” (PLoS ONE, 2019)
# Hit rate of the full screen: of about 110,000 compounds, about 230 (0.21%) showed an effect of 50% or more. The sample holds strong results, similar compounds and a random draw of the others, so the mix is not that of the screen.
# Target: DPAP1 (Plasmodium falciparum, UniProt Q8IIJ9)
# Assay: primary screen, percent inhibition; read by cleavage of a fluorogenic dipeptide substrate; higher = more effect of the substance
# Design: species or system P. falciparum D10 trophozoite lysates; single well
# 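Also: 30 min substrate incubation versus DMSO and 10 µM JCP410 controls.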
# Sequence of DPAP1 (Q8IIJ9 whole entry, looked up): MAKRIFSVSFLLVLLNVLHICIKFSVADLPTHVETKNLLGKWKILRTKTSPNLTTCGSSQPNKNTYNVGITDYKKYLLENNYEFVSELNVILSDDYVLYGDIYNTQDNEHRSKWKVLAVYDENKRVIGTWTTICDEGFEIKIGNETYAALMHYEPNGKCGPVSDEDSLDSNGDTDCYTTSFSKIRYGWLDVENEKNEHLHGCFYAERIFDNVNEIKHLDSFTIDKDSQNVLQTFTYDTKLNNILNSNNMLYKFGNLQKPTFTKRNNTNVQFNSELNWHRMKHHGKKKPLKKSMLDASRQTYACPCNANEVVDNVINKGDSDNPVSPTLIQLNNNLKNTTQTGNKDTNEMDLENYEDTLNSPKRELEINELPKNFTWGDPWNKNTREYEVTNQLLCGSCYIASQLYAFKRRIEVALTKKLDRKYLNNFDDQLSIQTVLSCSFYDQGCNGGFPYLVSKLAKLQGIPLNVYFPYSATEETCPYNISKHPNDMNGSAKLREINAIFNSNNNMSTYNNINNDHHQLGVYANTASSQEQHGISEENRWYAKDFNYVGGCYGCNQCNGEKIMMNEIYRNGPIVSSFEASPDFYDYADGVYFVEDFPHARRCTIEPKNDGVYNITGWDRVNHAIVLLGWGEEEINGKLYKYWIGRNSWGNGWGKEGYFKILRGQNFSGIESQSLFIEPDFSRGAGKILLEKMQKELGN
row,Structure (SMILES),% Inhibition @ 10 uM [%]
1,N#CC1=C(N)SC(N)=C(C#N)C1c1ccc(Cl)cc1,50.8
2,COc1ccccc1/C=C/c1nn2c(C)nnc2s1,2.29
3,O=C(O)CSC12CC3CC(CC(C3)C1)C2,-0.415
4,COc1ccc(OC)c(CCNC(=O)c2noc3c2COc2ccccc2-3)c1,59.5
5,CCn1c2ccccc2n2cc(-c3ccc4c(c3)OCO4)nc12,0.486
6,COc1cc(CN2CCN(c3cccc(C)c3C)CC2)cc(OC)c1,55.4
7,Cc1nn(C)c2c1c(-c1ccccc1)cc(=O)n2Cc1cccc(F)c1,2.65
8,COc1ccc(CN2CCN(Cc3cccc(C)c3)CC2)c(OC)c1OC,53.3
9,Cc1cc(C)c2nc(N3CCCC(C(=O)N4CCCCCC4)C3)sc2c1 (centres unmarked),1.8
10,COC(=O)c1cc2c(C)nn(-c3ccccc3)c2s1,4.7
11,CC1CCCCN1CCNc1ncnc2onc(-c3ccc(Cl)cc3)c12 (centres unmarked),-3.95
12,CC(C)(C)C1CCC(OC(=O)CCC(=O)Nc2ccccc2)CC1 (centres unmarked),3.16
13,O=c1c2c3c(sc2[nH]c(=S)n1C1CCCCC1)CCCC3,9.26
14,CC(C)CCN1CSC2=C(C#N)C(c3ccc(Cl)cc3)CC(=O)N2C1 (centres unmarked),54.6
15,CC(=O)c1c(C)nc(S)c(C#N)c1-c1ccc(Cl)cc1,33.7
16,COc1ccccc1-c1nnc2sc(/C=C/c3ccccc3)nn12,6.01
17,COc1cc(/C=C2/NC(=O)N(Cc3ccccc3F)C2=O)cc(Br)c1O,63
18,O=C(c1ccccc1)c1conc1C(=O)c1ccc(Br)cc1,4.52
19,CCCCCn1c(Br)nc2c1c(=O)[nH]c(=O)n2C,4.41
20,Cn1cc(Br)c(C(=O)Nc2sc3c(c2C(N)=O)CCC3)n1,1.02
21,Cc1ccc(-c2nc(CSCC(=O)Nc3cc(C)on3)c(C)o2)cc1,-2.14
22,C=C(C)CSc1nc(N)c2c3c(sc2n1)CCC3,4.37
23,COc1cc(-c2nnc3sc(/C=C/c4ccco4)nn23)cc(OC)c1OC,6.01
24,CCCCNC(=O)CCc1nc2cccnc2n1Cc1ccccc1,3.96
25,CN(C)CCN(C)C1CCN(Cc2ccccc2)CC1,0.162
26,C=CCc1cc(/C=C2/NC(=O)N(Cc3ccccc3F)C2=O)cc(OC)c1O,-2.63

row,Structure (SMILES),% Inhibition @ 10 uM [%]
1,COc1ccc(-c2cc(-c3ccccc3)nc(N3CCOCC3)n2)cc1OC,-2.6
2,COc1ccccc1CNC(=O)Nc1noc2c1COc1ccccc1-2,-0.539
3,Cc1nnc2c(NCc3ccccc3)nc3ccc(C(=O)c4ccccc4)cc3n12,0.454
4,Cc1c(CC(C)C)nc(N)c(C#N)c1-c1ccccc1,99.3
5,Cn1nc(C(=O)NCCc2ccccc2)c2c1-c1ccccc1SC2,-0.495
6,CCOC(=O)N1CCN(C(=O)Cc2cn(C)c3ccccc23)CC1,85.9
7,COc1ccc2cc3cc(C(=O)NCCN4CCc5ccccc5C4)sc3nc2c1,4.61
8,O=c1[nH]c(=S)[nH]c2sc3c(c12)CCC1(CCCCC1)C3,5.93
9,CCOc1ccc(S(=O)(=O)N2CCSC2c2ccc(OC)c(OC)c2)cc1 (centres unmarked),25.4
10,COc1ccc(-n2c3c(c(=O)[nH]c2=O)C(NC(=O)c2ccc(F)cc2)(C(F)(F)F)C(=O)N3)cc1 (centres unmarked),3.57
11,Cc1nn(-c2ccccc2)c2sc(-c3nnc(S)o3)cc12,64.9
12,COc1cc(C2c3c(-c4ccccc4O)n[nH]c3C(=O)N2Cc2ccco2)ccc1O (centres unmarked),-3.12
13,NC(=O)C1CCCN(C2CCc3ccccc3C2)C1 (centres unmarked),-1.5
14,CCOC(=O)/C=C(\C)N1N=C2c3ccc(OC)cc3CCC2C1c1ccc(OC)cc1 (centres unmarked),60.6
15,CC(C)c1ccc(S(=O)(=O)Nc2ccc3oc(=O)sc3c2)cc1,1.13
16,Clc1ccc(-c2nn3c(C4COc5ccccc5O4)nnc3s2)cc1 (centres unmarked),53.7
17,CC(C)c1ccc(C2C(C#N)=C(N)SC(N)=C2C#N)cc1,46.7
18,COc1ccc(CC(=O)Nc2sc3c(c2C(N)=O)CCCC3)cc1,2.13
19,N#Cc1c(C(F)(F)F)cc(-c2cccs2)nc1SCC(=O)N1CCOCC1,72.6
20,c1ccc2c(c1)OCC(c1nnc3sc(-c4ccncc4)nn13)O2 (centres unmarked),2.68
21,N#CNC(=N)CSc1nc(-c2ccccc2)cc(C(F)(F)F)c1C#N,0.0719
22,CC1(c2ccccc2)CC(C)(C)N(C(=O)/C=C/c2ccccc2)c2ccccc21 (centres unmarked),0.467
23,N#CC1=C2SCN(CCN3CCOCC3)CN2C(=O)CC1c1ccc(F)cc1 (centres unmarked),49.5
24,CCOC(=O)/C=C(\C)N1N=C2c3ccc(OC)cc3CCC2C1c1cccc(F)c1 (centres unmarked),73.1
25,Cc1nnc(SCc2ccc(F)cc2)nc1O,3.62
26,Cc1nc2ccc(Cl)cc2c2c(N)c3ccccc3n12,66

row,Structure (SMILES),% Inhibition @ 10 uM [%]
1,N#Cc1sc2nc(-c3cccs3)cc(C(F)(F)F)c2c1N,-2.32
2,COc1ccc(Cl)cc1N(CC(=O)Nc1ccc(C(C)C)cc1)S(C)(=O)=O,0.324
3,COc1ccccc1NC(=O)c1cnc(Nc2nc3ccccc3o2)nc1C,-4.12
4,O=c1c2c3c(sc2[nH]c(=S)n1Cc1ccccc1)CCC3,21
5,CC(NC(=O)c1cccs1)c1cc2c(cc1Cl)OCCCO2 (centres unmarked),-1.28
6,Cc1sc2[nH]c(=O)n(-c3ccc(Cl)c(Cl)c3)c(=O)c2c1C,-0.711
7,COc1ccc(CNC(=O)c2cc3c(O)nc4ccc(C)cc4c3s2)cc1,1.72
8,N#Cc1c(C(F)(F)F)cc(-c2cccs2)nc1SCC(=O)Nc1nccs1,0.121
9,CCn1cc2c(n1)-c1c(oc(C(=O)NCc3cccc(Br)c3)c1C)CC2,13.8
10,COc1cc(C2C(C#N)=C(N)OC3=C2C(=O)CCC3)cc(OC)c1OC (centres unmarked),0.687
11,O=c1ncn(-c2ccccc2F)c2ncccc12,-10.2
12,COc1cc2c(cc1OC)C(C(=O)N1CCC(C)CC1)C(c1cccnc1)N(C)C2=O (centres unmarked),1.83
13,N#CC1=C(N)SC(N)=C(C#N)C1c1ccc(Cl)c(Cl)c1,40.5
14,CN(C)CC1CSCCC1(O)c1cccc(O)c1 (centres unmarked),-15.4
15,Cc1oc(-c2ccc3c(c2)OCCO3)cc1C(=O)NCC(=O)O,-1.69
16,COc1cccc(C(=O)N2CCN(C(=O)CCC3CCCC3)CC2)c1,0.587
17,CC(C)(C)c1cc(-c2ccco2)c(C#N)c(S)n1,20.6
18,Cc1ccc(COc2ncnc3[nH]cnc23)c(C)c1,-3.09
19,CCC1(C)CC(=O)c2c(ccc3oc(C(=O)NCc4ccco4)c(C)c23)O1 (centres unmarked),-2.17
20,C=CCN1C(=O)C(CC(=O)NCC)S/C1=N\c1cccc2ccccc12 (centres unmarked),0.512
21,CCC(C)N(CCNC(=O)c1c2c(nc3ccccc13)C(=O)N(C1CCCCC1)C2)Cc1ccco1 (centres unmarked),2.48
22,COc1ccc(-n2cc(-c3ccc(C)cc3)nc2SCC(=O)NCC2CCCO2)cc1 (centres unmarked),4.33
23,COc1ccc2nc3sc(C(=O)NCCCN4CC(C)CC(C)C4)cc3cc2c1 (centres unmarked),-2.44
24,CC(Sc1nc(-c2cccnc2)ccc1C#N)C(=O)O (centres unmarked),-3.63
25,Cn1c(=O)c2c(nc(CN3CCc4ccccc4C3)n2Cc2ccccc2)n(C)c1=O,-0.499
26,Cc1ccc(S(=O)(=O)N2CCCN(S(=O)(=O)c3ccc(C)c(C)c3)CC2)cc1C,22.6

row,Structure (SMILES),% Inhibition @ 10 uM [%]
1,O=C(Nc1cccnc1)c1cc2n(n1)C(C(F)(F)F)CC(c1ccc(Br)cc1)N2 (centres unmarked),2.99
2,CCOc1ccc(N2CC(C(=O)Nc3ccc(Br)cc3C)CC2=O)cc1 (centres unmarked),4.05
3,CCc1nnc(NC(=O)CSc2nc(-c3cccs3)cc(C(F)(F)F)c2C#N)s1,9.42
4,COc1cc(-c2nnc3sc(-c4ccc(C)c(C)c4)nn23)cc(OC)c1OC,29.8
5,O=C(O)c1ccccc1NC(=O)C12CC3CC(CC(C3)C1)C2,-5.44
6,CCCCNC(=O)c1cn(C)c(=O)c2cc(OC)c(OC)cc12,-5.67
7,Cc1cc(C)n(CC(O)Cn2c3ccccc3c3ccccc32)c(=O)n1 (centres unmarked),80.2
8,O=C(CCN1C(=O)C2C3C=CC(C3)C2C1=O)Nc1cccnc1 (centres unmarked),-0.551
9,O=C1c2ccccc2C(=O)N1c1c(F)c(F)c(C(F)(F)F)c(F)c1F,1.8
10,Cc1cc(C)c(C#N)c(SCc2ccccc2)n1,-0.305
11,COc1cccc(CN(C(=O)c2cc3ccccc3oc2=O)C2CCS(=O)(=O)C2)c1 (centres unmarked),0.366
12,CC1(C)CC(=O)C2=C(C1)N1C(=C(C#N)C2c2cccnc2)N=C(N)c2c1sc1c2CCCCC1 (centres unmarked),-2.39
13,Cc1ccc(OCCNC(=O)Cn2cnc3c(=O)n(C)c(=O)n(C)c32)cc1C,-9.26
14,N#Cc1c(S)nc2c(c1/C=C/c1ccccc1)CCC2,17.3
15,COC(=O)c1cc(OC)c(S(=O)(=O)NCc2ccccc2)cc1OC,-2.28
16,Cc1ccc(S(=O)(=O)c2cc3c(=O)n4ccccc4nc3n(CCO)c2=N)cc1,-4.59
17,Cc1ccc(CNC(=O)c2nn(C)c3c2CSc2ccccc2-3)cc1,51.6
18,N#C/C(=C\c1c(Oc2ccccc2Cl)nc2ccccn2c1=O)c1nc2ccccc2[nH]1,-1.86
19,N#Cc1c(-c2ccc(F)cc2)cc(C2CC2)nc1S,4.63
20,CCOC(=O)c1sc(-c2ccccc2)nc1O,66.9
21,O=C1/C(=C\c2cccnc2)CN(Cc2ccccc2)C/C1=C\c1cccnc1,0.287
22,Cc1ccc(OCC(=O)Nc2ccccc2)c(C)c1,78
23,COc1ccc(C(=O)CCC(=O)NC2=NCCS2)cc1,-3.21
